ST2 IL33 inh: inhibitors of human ST2 (IL1RL1) binding to IL-33; Q01638; AlphaLISA ST2-Fc/biotin-IL-33 interaction, 1 h; inhibition, % for hits at 17 µM; 2.3% of 78,000 active; AID 1259354; in the data active = inhibition above about 30%
Target sequence (Q01638 whole entry, looked up): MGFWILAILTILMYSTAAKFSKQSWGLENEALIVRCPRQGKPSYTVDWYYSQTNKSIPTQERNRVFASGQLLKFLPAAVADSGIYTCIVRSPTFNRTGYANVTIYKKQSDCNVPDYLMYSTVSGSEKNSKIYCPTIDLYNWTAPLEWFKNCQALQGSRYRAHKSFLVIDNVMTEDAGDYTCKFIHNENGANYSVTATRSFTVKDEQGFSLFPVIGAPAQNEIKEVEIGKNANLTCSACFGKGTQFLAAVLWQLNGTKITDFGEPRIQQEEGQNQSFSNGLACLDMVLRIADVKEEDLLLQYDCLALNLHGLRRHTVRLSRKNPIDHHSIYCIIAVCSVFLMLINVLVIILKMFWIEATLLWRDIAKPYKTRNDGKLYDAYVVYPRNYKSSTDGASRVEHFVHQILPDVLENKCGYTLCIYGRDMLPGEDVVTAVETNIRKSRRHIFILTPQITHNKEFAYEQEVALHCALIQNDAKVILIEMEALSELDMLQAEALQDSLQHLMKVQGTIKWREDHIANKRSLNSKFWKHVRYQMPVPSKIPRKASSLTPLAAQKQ
* marks the source's active call; other numbers are inactive results; i = inactive; ! = not active in a repeat. This is one part of a sample in which hits are shown more often than they occur.

SMILES	ST2 IL33 inh
Cc1cccn2c(=O)c3cc(C(=O)NCc4ccc(Cl)cc4)n(C)c3nc12	i
COc1ccc(-n2ncc3c(Nc4ccccc4OC)ncnc32)cc1	i
O=C1NCC(=O)N2C[C@H](NC(=O)C3(c4ccc(Cl)cc4)CCC3)C[C@@H]12	i
COc1ccc(/C=c2\sc3n(c2=O)CN(c2ccc4c(c2)OCO4)CN=3)cc1	31%*
COc1ccc(S(=O)(=O)N2CCN(S(=O)(=O)c3ccc(C)cc3)CC2)cc1	i
CC(C)(C)c1cc(Cl)ccc1OCCOCCN1CCOCC1	i
Cc1ccc(NC(=O)c2ccccc2[N+](=O)[O-])cc1	i
CC(=O)N1N=C(c2cccc([N+](=O)[O-])c2)OC1c1ccc2c(c1)OCO2 (centres undefined)	i
Cn1c(=O)c2c(SCC(=O)NCCc3ccccc3)nc(-c3ccc(F)cc3)nc2n(C)c1=O	i
CCc1ccc(C(=O)c2c[nH]c3ccc(CC)cc3c2=O)cc1	i
CCN1C(=O)N(CCCc2cccnc2)C(=O)C12CCN(Cc1ccc3c(c1)CCO3)CC2	i
CN(C)c1nc2c(c(N(C)C)n1)CCN(C(=O)CCc1cc(=O)[nH]o1)C2	i
COc1ccccc1C(=O)Nc1ccc(-c2nc3cc(C)ccc3o2)cc1	i
Nc1nc(-c2ccccc2)cs1	i
COc1cc(OC)c(C=Nc2cc([N+](=O)[O-])ccc2C)cc1Br	i
Cc1c(-c2nc3ccccc3c(=O)o2)cccc1[N+](=O)[O-]	30%*
COc1ccccc1C(=O)Nc1c2c(nn1C(C)(C)C)CS(=O)C2 (centres undefined)	i
COc1cccc(/C=C2/C=C(c3cc(OC)ccc3OC)OC2=O)c1	42%*
COc1ccc(NC(=O)c2ccc(=O)n(Cc3ccc(F)cc3)c2)c(OC)c1	i
O=S(=O)(c1ccccc1)c1nc(-c2ccco2)oc1SCc1ccccc1F	i
CCC(C(=O)N1C[C@H]2CC=CC[C@H]2C1)n1cccn1 (some centres undefined)	i
COc1ccc(-c2cc(N3CCN(S(=O)(=O)Cc4ccccc4)CC3)ncn2)cc1	i
COC(=O)CCC(=O)NC1CC(=O)N(Cc2cccc(F)c2)C1 (centres undefined)	i
CC(=O)n1c2c(c3ccccc31)OC(N)=C(C#N)C2c1ccsc1 (centres undefined)	i
COc1cc(/C=C2\C(=O)Nc3ccc(Br)cc32)cc(Br)c1O	i
SMILES	ST2 IL33 inh
COC(=O)[C@@H]1C[C@@H](N(C)C)CN1C(=O)c1cnc(C(C)C)nc1C	i
O=C(Nc1ccccc1)N1Cc2[nH]cnc2C[C@H]1c1nc(-c2ccc3ccccc3c2)no1	38%*
Cc1cccc(C(=O)Nc2ccc(NC(=O)c3ccc(C)c([N+](=O)[O-])c3)cc2)c1	32%*
CCN(CCn1cccn1)Cc1cccc2c1OCO2	i
COc1ccc(C(O)=C2C(=O)C(=O)N(CCCN(C)C)C2c2cccs2)c(C)c1 (centres undefined)	i
CCC(C)Sc1oc(-c2ccco2)nc1S(=O)(=O)c1ccc(F)cc1 (centres undefined)	i
COc1ccc(C(=O)Nc2ccc3nn(-c4ccc(F)cc4)nc3c2)cc1OC	i
COCCN(CCOC)C(=O)[C@@H](C)C1CC[C@@]2(C)CC[C@H](NC(=O)c3ccncc3)[C@@H](C)[C@@H]2[C@H]1O (some centres undefined)	i
O=C(NCCSc1c[nH]c2ccccc12)C1CCCCC1	i
O=C1c2ccccc2C(=O)C1C1=Nc2ccccc2NC(c2ccccc2)C1 (centres undefined)	31%*!
Cc1cccc(/C=C2\N=C(c3ccc4c(c3)OCO4)OC2=O)c1	i
COc1ccc2cc3cc(C(=O)Nc4cccc(Cl)c4)oc3nc2c1	36%*
COc1ccc2nc(C)cc(Nc3ccc(N(C)C)cc3)c2c1	52%*
O=C1NC(=O)/C(=C/c2ccc([N+](=O)[O-])cc2)S1	i
CCOC(=O)c1ccccc1Nc1c2c(nc3ccccc13)CCC2	i
Cc1cc(C)n(CC(C)N2CCC(n3nccc3NC(=O)c3ccc4c(c3)OCO4)CC2)n1 (centres undefined)	i
COc1cccc(-c2cn3c4c(=O)n(C)c(=O)n(C)c4nc3n2-c2ccc(C)cc2)c1	i
CCc1nc(C)c(C(=O)N2CCOC(c3ccc(Cl)c(Cl)c3)C2)o1 (centres undefined)	i
O=C(NCC(F)(F)F)c1cc(COc2ccc3c(c2)OCO3)[nH]n1	i
COc1ccc(N=Cc2c(O)n(-c3ccccc3C)c(=O)c3ccccc23)cc1OC	48%*
CCc1cc(N2CCC(O)(c3ccccn3)CC2)nc(N2CCOCC2)n1	i
Cc1ccc([N+](=O)[O-])cc1N1C(=O)CC(Sc2ccccc2C(=O)O)C1=O (centres undefined)	i
COc1ccc(OCC(=O)O)cc1	i
COc1ccccc1C1C2=C(CCCC2=O)Nc2nc(SCc3ccccc3F)nn21 (centres undefined)	i
CCCCN(C)CCCNC(=O)C1CCN(S(C)(=O)=O)CC1	i
SMILES	ST2 IL33 inh
CCC1=NOC(CNc2nccc(CCC(F)(F)F)n2)C1 (centres undefined)	i
Cc1ccc(Nc2nnc(-c3ccc(C)c(S(=O)(=O)NCCO)c3)c3ccccc23)cc1	i
CCOc1ccc(OCC)c(NC(=O)C(Cc2ccccc2)NS(=O)(=O)c2cccs2)c1 (centres undefined)	i
CCCCc1ncc(CN2CCc3[nH]cnc3C2c2cccc(O)c2)[nH]1 (centres undefined)	37%*
CCCSc1nc2nc3c(cc2c(=O)n1-c1ccc(OC)cc1)COC(C)(C)C3	44%*
NS(=O)(=O)c1ccc2c(c1)C1CCN2CC1	i
COc1ccccc1/C=C1/C(=O)NN(c2ccc(C)c(Cl)c2)C1=O	i
COc1ccc(OC)c(S(=O)(=O)NC2CCCCC2C)c1 (centres undefined)	i
Cc1ccc(COc2ccc(/C=C3\SC(=O)N(CC(=O)N4CCOCC4)C3=O)cc2)cc1	i
CCN(CC)c1ccc(C2N(c3cc(Cl)ccc3OC)C(=O)C3CCCN32)cc1 (centres undefined)	i
COC(=O)CNC(=O)N1CCOC(c2ccc3cc(OC)ccc3c2)C1 (centres undefined)	i
O=c1/c(=C/c2cccc([N+](=O)[O-])c2)sc2n1CN(c1cccc(F)c1)CN=2	i
Cc1ccc2ccc(C(Nc3ccccn3)c3cccnc3)c(O)c2n1 (centres undefined)	i
CCOC(=O)c1ccc(Nc2ncnc3nc[nH]c23)cc1	30%*
COc1ccccc1NC1=CC(=NS(=O)(=O)c2ccc(Cl)cc2)c2ccccc2C1=O	95%*
CC(C)CNC(=O)c1cc(-c2cccs2)on1	i
CCN(CC)C(=O)c1sc2[nH]c(=O)n(-c3ccc(C)c(C)c3)c(=O)c2c1C	i
Cc1cccc(Cc2c(C)nc3c(C(=O)N(C)CCC#N)c[nH]n3c2=O)c1	i
N#Cc1c2c(c(NCCCO)n3c1nc1ccccc13)CCC2	31%*
CC(C)NC(=O)N1Cc2[nH]cnc2C[C@H]1c1nc(-c2cccc([N+](=O)[O-])c2)no1	i
Nc1nc(-c2ccc(-c3ccccc3)cc2)cs1	i
CCOc1ccccc1C1C(C(=O)OCCSCC)=C(C)NC2=C1C(=O)CC(C)(C)C2 (centres undefined)	i
Cc1ccc(/C=C2/SC(=Nc3ccccc3)NC2=O)c(C)c1	35%*
O=C(NCc1cccs1)c1noc2c1CCc1ccccc1-2	i
Nc1ncnc2c1ncn2CCOc1ccccc1	i
CCn1cnc2cc(NCc3cccs3)ccc21	i
COc1ccc(N2CCN(Cc3cccnc3)CC2)cc1	i

Compound activity deposited in PubChem BioAssay by Paczesny and Yang Labs, IUPUI and University of Michigan.
